Drawing on PubChem BioAssay (NCATS), this text covers Potency and outcome for six compounds.

Assay [1] is described as follows: OV-KATE Cancer Cell Toxicity qHTS against the NCATS CANVASS Library (AID 1347345). Note: potency is the fitted concentration of half-maximal effect. Put shortly: (§1)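 Viability read-out: CellTiter-Glo luminescence after 72 h compound exposure at 37 °C/5% CO2. Cells plated at 1000/well, 4 h pre-incubation; 11-point titration. Bortezomib served as control.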
Assay [2] in a line: U-118MG Cancer Cell Toxicity qHTS against the NCATS CANVASS Library (AID 1347351). Note: potency is the fitted concentration of half-maximal effect. The method in brief: as §1
A general note: qHTS replaces the single test concentration by a dilution series.

The nature of assay [3]: HPAF-II 24hr Apoptosis Induction qHTS against the NCATS CANVASS Library (AID 1347356). The method in brief:
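Apoptosis induction in HPAF-II pancreatic cancer cells is measured as caspase-3/7 luminescence after a 24-hour exposure to compounds.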

A short description of assay [4]: HPAF-II 12hr Apoptosis Induction qHTS against the NCATS CANVASS Library (AID 1347358). Put shortly:
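Apoptosis in HPAF-II pancreatic cancer cells is scored as caspase 3/7 luminescence following a 12-hour exposure to an 11-point compound series.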

A short description of assay [5]: HEK293 24hr Apoptosis Induction qHTS against the NCATS CANVASS Library (AID 1347359). Put shortly:
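Caspase-3/7 activation measured as luminescence from the DEVD-based Caspase-Glo reagent, 15 min at room temperature, following 24-hour compound treatment of HEK293 cells.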

A short description of assay [6]: HPAF-II 18hr Apoptosis Induction qHTS against the NCATS CANVASS Library (AID 1347360). Put shortly: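 Caspase-3/7 activation was measured with luminescent Caspase-Glo 3/7 reagent (15 min, RT) in HPAF-II cancer cells (500 cells/well). Before detection, cells had been treated for 18 h at 37 C with compounds (11 points).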
Assay [7] is described as follows: HEK293 12hr Apoptosis Induction qHTS against the NCATS CANVASS Library (AID 1347361). Note: potency is the fitted concentration of half-maximal effect. The method in brief:
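HEK293 cells (500/well, DMEM + 10% FBS) were exposed to natural products across an 11-point series for 12 hours at 37 degrees C. Caspase-3/7 activity was then measured with DEVD luciferase luminescence after 15 min at room temperature.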

The target of assay [8] is Luciferin 4-monooxygenase (Photinus pyralis) (UniProt P08659). Kind of assay: Firefly luciferase counterscreen qHTS: Assay Interference Panel against the NCATS CANVASS Library (AID 1347363). Note: series mostly up to about 57 µM. The method in brief:
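Luminescence inhibition readout: compounds (11-point qHTS) sat 15 min at room temperature with substrate mix (0.013 mM luciferin and ATP), then firefly luciferase was added and signal read 5 min later.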
In general terms: The purpose of a counterscreen is to sort out artefacts and off-target activity.

The nature of assay [9]: qHTS for ATAD5 Agonist screened against the NCATS CANVASS Library (AID 1347367).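 Note: luciferase reporter driven by ATAD5 which rises upon DNA damage.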 The method in brief:
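Genotoxicity via ATAD5-luciferase luminescence after 16 h compound exposure (11-point series) at 37C in HEK293T-ATAD5 cells. CellTiter-Fluor viability read precedes the luminescence read; MMS serves as positive control.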

Assay [10] can be described thus: MCF7 Cancer Cell Toxicity qHTS against the NCATS CANVASS Library (AID 1347369). Note: potency is the fitted concentration of half-maximal effect. Put shortly:
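Cytotoxicity was measured as CellTiterGlo luminescence (ATP) after 72 h at 37 °C. The cells were MCF7 at 500 per well, with an 11-point compound concentration series.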

Assay [11] can be described thus: J3T Cancer Cell Toxicity qHTS against the NCATS CANVASS Library (AID 1347371). Note: potency is the fitted concentration of half-maximal effect. Put shortly:
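Viability of the J3T glioma line from dog is scored by ATP luminescence after a 72 hr incubation with natural products.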

The target in assay [12] is Nuclear receptor subfamily 1 group I member 3 (Homo sapiens) (UniProt Q14994). Kind of assay: qHTS for Constitutive Androstane Receptor (CAR) Antagonist screened against the NCATS CANVASS Library (AID 1347372). Note: potency is the fitted concentration of half-maximal effect. The method in brief:
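HepG2-CYP2B6-hCAR double-stable cells plated, 4hr attach; cpd pin-transferred; CITCO 50 nM final; 24hr 37C/5% CO2; CellTiter-Fluor 1hr (fluorescence), then ONE-Glo luminescence.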

Assay [13] has the same target. Kind of assay: qHTS for Constitutive Androstane Receptor (CAR) Agonist screened against the NCATS CANVASS Library (AID 1347373).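 Note: every well also contained 1.5 µM PK11195 alongside the test compound.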 Put shortly: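 CAR agonism is scored as CYP2B6-promoter luciferase induction in a double-stable transfected HepG2 line, where 1.5uM PK11195 is included in each well. Compounds were tested over a 24hr exposure.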
Assay [14] in a line: 10-beta competent E. coli microbial cell viability qHTS against the NCATS CANVASS Library (AID 1347376). Note: series mostly up to about 46 µM. Put shortly:
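Cytotoxicity toward competent E. coli is scored from cellular ATP content via BacTiter-Glo luminescence following overnight compound exposure at 37C, 5% CO2.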

Assay [15] can be described thus: qHTS for H2AX Agonists against the NCATS CANVASS Library (AID 1347378). Note: potency is the fitted concentration of half-maximal effect. Put shortly:
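Phospho-H2AX (S139) in CHO-K1 lysates measured by HTRF, reported as 665/615 nm emission ratio after 24 hr antibody incubation at room temperature. Cells were first treated with a compound series for 3 hr at 37C (0.76% DMSO final).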

A short description of assay [16]: Inflammasome Signaling qHTS Counterscreen: IL-1-beta AlphaLISA counterscreen against the NCATS CANVASS Library (AID 1347381).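 Note: cell-free check with purified IL-1β in medium and no THP-1 cells; series mostly up to about 57 µM.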 The method in brief:
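To flag interference with the AlphaLISA read-out, a known amount of purified IL-1-beta (4 pg) replaced cell supernatant. Detection used anti-IL-1-beta acceptor beads, biotinylated antibody and streptavidin donor beads at room temperature.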

Assay [17] in a line: COV-362 Cancer Cell Toxicity qHTS against the NCATS CANVASS Library (AID 1347352). Note: potency is the fitted concentration of half-maximal effect. Put shortly:
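qHTS cytotoxicity: compounds tested in 11 concentrations on 1000 seeded cells per well over 72 h; bortezomib served as control; signal from CellTiter-Glo luminescence.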

The nature of assay [18]: KB-3-1 Cancer Cell Toxicity qHTS against the NCATS CANVASS Library (AID 1347366). Note: nearly all actives have a fitted effect of over 75% in size. Note: potency is the fitted concentration of half-maximal effect. Put shortly: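 CellTiter-Glo luminescence measured viability after 72 h at 37C. KB-3-1 cells were seeded at 500 per well in DMEM/10% FBS.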
Assay [19] in a line: qHTS for Inflammasome Signaling Inhibitors: IL-1-beta AlphaLISA screen against the NCATS CANVASS Library (AID 1347379).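 For Potency: secreted IL-1B measured as AlphaLISA emission at 615 nm; potency is the fitted concentration of half-maximal effect.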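 Note: human THP-1 cells primed with LPS then triggered with ATP.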 The method in brief:
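Human THP-1 cells were pretreated 1 hr at 37 °C with compounds (up to 57.5 uM final), then stimulated with LPS (250 ng/mL final) and ATP (1.25 mM final). Secreted IL-1B was read by AlphaLISA after 16 hr.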

A short description of assay [20]: Viability qHTS for inhibitors of the SERCaMP assay screened against the NCATS CANVASS Library (AID 1347400). Note: nearly all actives have a fitted effect of over 70% in size. Note: potency is the fitted concentration of half-maximal effect. The method in brief: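 Cytotoxicity counter-screen: ATP content (CellTiter-Glo luminescence) of SH-SY5Y-GLuc SERCaMP MJH297 cells after 48 h at 37C with compounds in an 11-point qHTS series.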

Unmarked numbers belong to inactive results. Inconclusive results are not listed. The source made the active and inactive calls. Calls come from the whole dose curve; as a rule, active = well fitted curve in the direction sought with a large enough effect; inconclusive = small, poorly fitted or top-dose-only effect, or another doubt; inactive = no such curve, though single readings can be large; an effect the other way counts as inactive or inconclusive.

Chain of Nuclear receptor subfamily 1 group I member 3 (Homo sapiens) (Q14994 whole entry, looked up): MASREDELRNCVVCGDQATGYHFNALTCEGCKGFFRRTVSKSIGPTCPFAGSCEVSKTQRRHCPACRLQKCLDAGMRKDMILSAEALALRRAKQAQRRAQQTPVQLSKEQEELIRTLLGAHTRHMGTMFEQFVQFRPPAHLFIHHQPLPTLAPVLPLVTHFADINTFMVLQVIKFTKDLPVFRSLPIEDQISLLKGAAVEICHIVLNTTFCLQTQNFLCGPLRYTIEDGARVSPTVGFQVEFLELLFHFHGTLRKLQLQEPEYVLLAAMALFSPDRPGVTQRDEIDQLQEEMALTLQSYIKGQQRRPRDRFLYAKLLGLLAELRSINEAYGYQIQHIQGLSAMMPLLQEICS
Chain of Luciferin 4-monooxygenase (Photinus pyralis) (P08659 whole entry, looked up): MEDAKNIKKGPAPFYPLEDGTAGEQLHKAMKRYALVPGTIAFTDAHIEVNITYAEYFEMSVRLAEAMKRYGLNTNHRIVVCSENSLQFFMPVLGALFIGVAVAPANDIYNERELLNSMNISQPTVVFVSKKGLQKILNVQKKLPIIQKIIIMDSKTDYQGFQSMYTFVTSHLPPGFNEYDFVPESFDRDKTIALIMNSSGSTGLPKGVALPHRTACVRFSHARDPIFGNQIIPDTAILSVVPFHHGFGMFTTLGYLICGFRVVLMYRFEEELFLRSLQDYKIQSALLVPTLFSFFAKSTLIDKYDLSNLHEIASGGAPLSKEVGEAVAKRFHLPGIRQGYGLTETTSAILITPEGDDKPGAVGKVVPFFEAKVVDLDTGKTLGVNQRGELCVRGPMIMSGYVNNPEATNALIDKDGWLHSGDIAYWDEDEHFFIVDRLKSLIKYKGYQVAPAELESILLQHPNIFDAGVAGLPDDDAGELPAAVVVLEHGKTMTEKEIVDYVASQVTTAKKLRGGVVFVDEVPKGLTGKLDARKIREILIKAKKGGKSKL

Take `CN1CCc2cc3c(c4c2[C@H]1[C@@H](O)c1ccccc1-4)OCO3`: the Potency entry in assay [1], in [2], in assay [4], in [5], in assay [6] and in assay [7] was “inactive” each time. Moreover, the Potency result in assay [8], in [9], in assay [11], in assay [12] and in assay [15] was “inactive” throughout. Besides, the result in assay [3], in assay [13], in assay [14] and in assay [16] was inactive. Further, the Potency in assay [10] is 26.2 µM (active).
As for `CN1CC[C@]2(c3cccc4c3N[C@@H]3N(C)CC[C@]43[C@@]34CCN(C)[C@@H]3Nc3ccccc34)c3ccccc3N[C@H]12`, the Potency in assay [1] was 14.9 µM (active); in assay [2], 7.49 µM (active); in assay [17] it was 13.3 µM (active); in assay [18], 16.6 µM (active); in assay [10] it was 9.31 µM (active); in assay [11], 7.43 µM (active). In addition, the Potency in assay [12] was 26.3 µM (active); in [19] it was 24.3 µM (active); in assay [20], 15.2 µM (active). The outcome in assay [3], in [13], in [14] and in [16] was inactive. For the same compound, the Potency result in assay [4], in [5], in assay [6], in [7], in assay [8] and in [9] was “inactive” throughout. In addition, in assay [15], the Potency result is “inactive”.
Regarding `CN1CC[C@]2(c3cccc4c3N[C@@H]3N(C)CC[C@]43[C@@]34CCN(C)[C@@H]3Nc3c([C@]56CCN(C)[C@H]5Nc5ccccc56)cccc34)c3ccccc3N[C@H]12`, the Potency in assay [1] is 8.38 µM (active); in assay [2] it was 6.68 µM (active); in assay [17], 5.94 µM (active); in assay [18] it was 4.69 µM (active); in [10], 2.34 µM (active); in [11] it was 2.64 µM (active). The Potency in [12] is 26.3 µM (active); in [15], 13.7 µM (active); in [19] it was 24.3 µM (active); in assay [20], 4.8 µM (active). Moreover, the result in assay [3] and in [13] was inactive. Besides, the Potency entry in assay [5], in assay [6], in assay [7], in [8] and in assay [9] was “inactive” each time.
`CC1=CC[C@@]2(C[C@@H]1O)[C@@H](C(=O)O)CC[C@H]2C(C)C`: the Potency entry in assay [1], in [2], in assay [17], in [4], in assay [5] and in [6] was “inactive” throughout. In addition, the Potency entry in assay [7], in assay [8], in assay [18], in [9], in assay [10] and in assay [11] was “inactive” each time. Further, the Potency entry in [12], in assay [15], in assay [19] and in assay [20] was “inactive” each time. Besides, the call in assay [3], in assay [13], in assay [14] and in assay [16] was inactive.
Turning to `C/C=C/C(=O)[C@@H](C)C1=CC(=O)C2=C(O[C@@]34CC[C@H](O)C(C)(C)[C@@H]3CC[C@H](C)[C@@]4(C)C2)C1=O`, the Potency in assay [1] is 8.38 µM (active); in [7], 9.35 µM (active); in assay [18], 20.9 µM (active); in assay [10], 13.1 µM (active); in [11] it was 5.26 µM (active); in assay [12], 20.9 µM (active). The Potency in assay [15] is 15.4 µM (active); in [19], 3.43 µM (active); in assay [20] it was 13.5 µM (active). Besides, the Potency result in [8] and in [9] was “inactive” each time. Further, the compound was called inactive in assay [13], in assay [14] and in [16].
Regarding `COc1cc(/C=C/C(=O)O)ccc1O`, the Potency result in assay [1], in [2], in assay [17], in [4], in [5] and in assay [6] was “inactive” each time. The Potency result in assay [7], in assay [8], in [18], in assay [9], in assay [10] and in assay [11] was “inactive” each time. The Potency entry in assay [12], in assay [15], in [19] and in assay [20] was “inactive” throughout. Moreover, the call in [3], in [13], in assay [14] and in assay [16] was inactive.
